In the supplement of paper PMC6555819 one finds PBM binding z-score data, which are given here for six sequences.

Common to all, as to assay: PBM binding z-score (relative to random genomic background probes); higher = stronger binding; sequences stand for … in GC…GCGATTGACAGCGTAGAATGAAGG
Assay [1] has as its system FXR:RXRa (NR concentration 270 nM, RXRa partner concentration 90 nM). In short, it runs like this: (§1)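 The probes on custom Agilent 4×180K protein-binding microarrays were double-stranded, with 34-nt variable regions bearing direct-repeat seeds, single-nucleotide variants, half-site ablations and random human genomic background sequences. Incubation lasted 1 h with ligand-free nuclear receptor dimers in PBS pH 7.4, 2% milk, 0.02% Triton X-100, 1 mM DTT, 0.2 mg/mL BSA and 0.4 mg/ml salmon testes DNA. Antibodies against each partner (one per run) detected bound dimers, and fluorescence scans were regression-normalized. Binding z-scores take the random background probes as reference.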

In assay [2] the test system is LXRa:RXRa (NR concentration 270 nM, RXRa partner concentration 90 nM). In short, it runs like this:
as §1

The subject of assay [3] is LXRa homodimer (NR concentration 270 nM). The procedure, abridged:
as §1

In assay [4] the test system is LXRb:RXRa (NR concentration 270 nM, RXRa partner concentration 90 nM). In short, it runs like this: as §1
In assay [5] the test system is LXRb homodimer (NR concentration 270 nM). In short, it runs like this:
as §1

Assay [6] concerns PPARa:RXRa (NR concentration 270 nM, RXRa partner concentration 90 nM). The procedure, abridged: as §1
Assay [7] relates to PPARg:RXRa (NR concentration 180 nM, RXRa partner concentration 90 nM). The procedure, abridged:
as §1

Assay [8] concerns PPARg:RXRa 270nM:90nM, anti-RXR (NR concentration 270 nM, RXRa partner concentration 90 nM). The procedure, abridged: as §1
Assay [9] relates to PPARg:RXRa 30nM:10nM, anti-RXR (NR concentration 30 nM, RXRa partner concentration 10 nM). In short, it runs like this: as §1
The test system of assay [10] is PPARg:RXRa 90nM:30nM, anti-RXR (NR concentration 90 nM, RXRa partner concentration 30 nM). The procedure, abridged: as §1
In assay [11] the test system is PPARg:RXRa DBDmut IVT, anti-RXR (DBD mutation: RXRa K156A/R161A, NR concentration 270 nM, RXRa partner concentration 90 nM). In short, it runs like this:
as §1

Assay [12] relates to PPARg:RXRa IVT, anti-PPARg (NR concentration 270 nM, RXRa partner concentration 90 nM). The procedure, abridged: as §1
Assay [13] deals with PPARg DBDmut:RXRa IVT, anti-PPARg (DBD mutation: PPARg1 K132A/R137A, NR concentration 270 nM, RXRa partner concentration 90 nM). In short, it runs like this: as §1
Assay [14] deals with PPARg DBDmut IVT, anti-PPARg (DBD mutation: PPARg1 K132A/R137A, NR concentration 270 nM). In short, it runs like this:
as §1

In assay [15] the test system is PPARg homodimer (NR concentration 180 nM). In short, it runs like this:
as §1

The subject of assay [16] is PXR:RXRa (NR concentration 270 nM, RXRa partner concentration 90 nM). In short, it runs like this:
as §1

Assay [17] deals with PXR homodimer (NR concentration 270 nM). The procedure, abridged: as §1
In assay [18] the test system is RARa:RXR (NR concentration 270 nM, RXRa partner concentration 90 nM). In short, it runs like this:
as §1

Assay [19] relates to RARa homodimer (NR concentration 270 nM). The procedure, abridged: as §1
In assay [20] the test system is RARb:RXRa (NR concentration 270 nM, RXRa partner concentration 90 nM). In short, it runs like this:
as §1

For the sequence CGAACTAGGTTAGAACAGGACAGTGAAGGATGAT, the PBM binding z-score in assay [1] was 0.283; in assay [2], 0.174; in [3], -0.0175; in assay [4], -0.235; in assay [5], 0.0334; in [6], 1.22. The PBM binding z-score in assay [7] amounted to 1.6; in assay [8], 1.27; in [9] it was 0.448; in assay [10], 0.886; in assay [11], 5.02; in assay [12], 4.21. Moreover, the PBM binding z-score was 0.977 in assay [13]; 0.101 in [14]; 0.487 in [15]; -0.0109 in assay [16]; -0.256 in assay [17]; 0.212 in assay [18]. Also, the PBM binding z-score was -0.0731 in assay [19] and 0.527 in assay [20].
With ACTAGTTGGTCAGCTGAGGTCATACACAATTCGG, the PBM binding z-score in [1] was 3.84; in [2] it was 3.45; in assay [3], 3.44; in assay [4] it was 3.54; in assay [5] it was 1.09; in assay [6], 3.52. The PBM binding z-score was found to be 1.43 in [7]; 1.72 in [8]; 0.448 in [9]; 1.14 in [10]; 1.47 in [11]; 2.35 in assay [12]. Moreover, the PBM binding z-score in assay [13] amounted to 1.46; in [14], 1.13; in assay [15], 3.38; in [16], 5.65; in assay [17], 3.46; in [18], 4.45. Further, the PBM binding z-score was determined as 0.98 in [19] and 3.15 in assay [20].
GCGACTGGGGGATCAGCAGGTTACCATAACTTAA: the PBM binding z-score in assay [1] is 0.383; in assay [2], 0.523; in assay [3] it was 0.0867; in assay [4], 2.54; in assay [5], 5.33; in [6], 1.5. Besides, the PBM binding z-score in assay [7] was 0.824; in assay [8], 1.73; in [9], 0.24; in assay [10], 1.15; in [11] it was 0.873; in [12] it was 2.43. In addition, the PBM binding z-score was determined as 3.69 in assay [13]; 4.01 in assay [14]; 0.749 in [15]; 1.15 in assay [16]; 0.388 in [17]; 1.31 in [18]. For the same sequence, the PBM binding z-score in [19] was -0.462; in assay [20] it was 0.688.
On to AGAATGAGGTTATTAAGCTCAGGGAATTGCGGTC, for which the PBM binding z-score is 1.57 in assay [1]; 1.14 in assay [2]; -0.316 in assay [3]; 0.747 in [4]; -0.299 in assay [5]; 2.6 in [6]. Further, the PBM binding z-score is 0.995 in assay [7]; 1.26 in assay [8]; -0.0679 in [9]; 0.636 in assay [10]; 2.58 in assay [11]; 1.95 in assay [12]. Moreover, the PBM binding z-score was 0.589 in assay [13]; 0.126 in [14]; -0.0657 in assay [15]; 0.757 in [16]; -0.286 in assay [17]; 0.948 in assay [18]. Besides, the PBM binding z-score in [19] was -0.655; in assay [20], 1.09.
As to GCGGCTGGGGCATCAGCAGGTTACCATAACTTAA, the PBM binding z-score in assay [1] is -0.5; in [2] it was -0.215; in [3] it was -0.622; in assay [4] it was 0.239; in assay [5] it was -0.602; in [6], 0.602. Further, the PBM binding z-score in [7] was -0.0151; in assay [8], -0.415; in assay [9], -0.593; in assay [10], -0.53; in [11] it was -0.444; in assay [12], 0.118. Moreover, the PBM binding z-score in assay [13] is -1.33; in assay [14], -0.84; in assay [15], 0.149; in assay [16], 0.178; in [17], -0.595; in assay [18], 0.635. Also, the PBM binding z-score in assay [19] is -0.988; in assay [20] it was 0.966.
As to ATATGTAGGTTACAACCGGGTCATTCAGGCTATG, the PBM binding z-score in [1] came out at 2.4; in assay [2] it was 4.01; in assay [3], 1.33; in assay [4], 2.93; in assay [5], 0.715; in assay [6], 4.68. The PBM binding z-score was 5.74 in [7]; 5.17 in assay [8]; 3.03 in assay [9]; 4.61 in assay [10]; 7.11 in assay [11]; 7.41 in assay [12]. For the same sequence, the PBM binding z-score in [13] is 3.31; in assay [14], 2.35; in [15], 2.21; in [16], 3.88; in [17] it was 1.71; in [18] it was 3.96. Further, the PBM binding z-score in assay [19] was 0.487; in assay [20], 2.36.
